A selection: hits, their analogues and other compounds. The true share with any hit is near 2.3%.
U2OS ROS induce: cancer cell ROS induction; U2OS ROS induction, H2DCF-DA fluorescence; ROS induction (% of piperlongumine), % at 10 µM; 46,000 compounds, 2% hits; AID 624156; in the data active means ROS induction above about 79%, passing the limit was not always enough;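 further: 0% = DMSO vehicle median and 100% = reference compound median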
YB-1 expression: YB-1 expression inhibition | U2OS, qRT-PCR YB-1 vs CDIP delta delta Cp, 16 h; hits give high values; zero = DMSO, each unit about twofold | AID 434959 | delta delta Cp (YB-1 minus CDIP) (concentration not given with the values) | 30,000 compounds, 0.37% hits;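 active means delta delta Cp rounded down to an integer at or above 3, about 3 SD of DMSO wells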;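 further: higher means less YB-1 transcript or more CDIP transcript relative to DMSO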
Numbers without * were called inactive; nt = no result shown.

SMILES	U2OS ROS induce	YB-1 expression
CCCn1c2ccc(C)cc2c2nnc(SCCN3CCOCC3)nc21	141.5*	0.322
C[C@@H]1CN([C@@H](C)CO)C(=O)c2cccc(NC(=O)c3ccc(-c4nccs4)cc3)c2O[C@@H]1CN(C)Cc1ccc(-c2ccccc2)cc1	66.7	-0.125
C[C@@H]1CN([C@@H](C)CO)C(=O)Cc2cc(NS(=O)(=O)c3ccc(Cl)cc3)ccc2O[C@@H]1CN(C)C(=O)Nc1ccc(C(F)(F)F)cc1	23.7	-0.307
COC(=O)c1ccc([C@@H]2C=C(C(=O)N3CCN(Cc4ccc5c(c4)OCO5)CC3)O[C@H](OCc3ccc(CO)cc3)C2)cc1	99.8*	0.663
Cc1noc(C)c1NC(=O)Nc1cccc2c1O[C@H](CN(C)S(C)(=O)=O)[C@@H](C)CN([C@H](C)CO)C2=O	-6.5	0.0798
CCOC(=O)c1sc2ncn3c(-c4ccc(C)cc4)nnc3c2c1C	197.9*	nt
Cc1ccc(S(=O)(=O)/C=C/C#N)cc1	142.7*	0.148
C=CCSc1c2c(c(C#N)c3nc4ccccc4n13)CCC2	103.0*	0.198
C[C@H]1CN([C@@H](C)CO)C(=O)Cc2cc(NC(=O)Nc3ccccc3)ccc2O[C@@H]1CN(C)CC1CC1	5.8	-0.0635
C[C@H](CO)N1C[C@H](C)[C@H](CN(C)CC2CC2)OCc2cnnn2CCCC1=O	137.0*	0.0123
Cc1cc(C(=O)Nc2cccc3c2O[C@@H](CN(C)S(=O)(=O)c2cccs2)[C@@H](C)CN([C@@H](C)CO)C3=O)n(C)n1	1.3	0.72
C=CCN1Cc2ccccc2[C@@H]2OC(c3ccc(OCCCO)cc3)=N[C@]2(CCS(=O)(=O)c2ccccc2)C1=O	51.0	0.249
CCc1ccc2c(c1)=C(c1[nH]c(=S)[nH]c1O)C(=O)N=2	124.3*	0.242
C[C@H](CO)N1C[C@H](C)[C@@H](CN(C)Cc2ccc(-c3ccccc3)cc2)Oc2c(NC(=O)c3ccncc3)cccc2C1=O	149.1*	0.0637
C[C@H]1CN([C@@H](C)CO)C(=O)c2cccc(NC(=O)c3ccc(-c4nccs4)cc3)c2O[C@@H]1CN(C)Cc1ccc(C(=O)Nc2ccccc2N)cc1	159.3*	-0.0232
O=C(c1ccccc1)N1CCN(C2=NS(=O)(=O)c3ccccc32)CC1	-5.9	nt
C[C@@H]1CN([C@H](C)CO)C(=O)c2cc(NC(=O)C3CCCCC3)ccc2O[C@H]1CN(C)S(=O)(=O)c1cn(C)cn1	-8.0	-0.199
O=C(NCCN1CCOCC1)c1cnn2c(C(F)F)cc(-c3ccccc3)nc12	67.2	nt
Cc1cccc(N(CC(=O)Nc2ccc(I)cc2C)S(C)(=O)=O)c1	128.8*	nt
COc1ccc(-n2c(SCC(N)=O)nnc2-c2cccnc2)cc1	10.2	nt
C[C@H]1CN([C@@H](C)CO)C(=O)Cc2cc(NS(=O)(=O)c3ccc(F)cc3)ccc2O[C@H]1CN(C)S(=O)(=O)c1ccccc1	106.2*	-0.51
COc1cccc(-c2cnc3c(c2)C(=O)N([C@H](C)CO)C[C@H](C)[C@H](CN(C)C(=O)Nc2cccc4ccccc24)O3)c1	93.3*	0.4
CC(C)NC(=O)N(C)C[C@H]1Oc2c(NC(=O)c3ccncc3)cccc2C(=O)N([C@H](C)CO)C[C@H]1C	-5.9	-0.836
C[C@@H]1CN([C@@H](C)CO)C(=O)c2cc(NC(=O)Cn3cnnn3)ccc2O[C@@H]1CN(C)Cc1ccc(C(F)(F)F)cc1	-7.3	-0.0313
CC(C)NC(=O)Nc1ccc2c(c1)C(=O)N([C@@H](C)CO)C[C@H](C)[C@@H](CN(C)Cc1ccc(C(=O)O)cc1)O2	6.5	-0.145
SMILES	U2OS ROS induce	YB-1 expression
Cc1ccc(S(=O)(=O)c2ccc(C)cc2)cc1	-0.8	0.262
CC(C)NC(=O)N(C)C[C@H]1Oc2c(NC(=O)C3CCOCC3)cccc2C(=O)N([C@H](C)CO)C[C@@H]1C	-2.0	0.268
CCCn1c2ccccc2c2nnc(SCCC(=O)O)nc21	44.3	nt
C[C@@H]1CCCCO[C@@H](CN(C)C)[C@@H](C)CN([C@H](C)CO)C(=O)c2cc(NS(=O)(=O)c3ccc(F)cc3)ccc2O1	-4.7	0.191
COc1ccc(NC(=O)Nc2cccc3c2O[C@H](CN(C)S(C)(=O)=O)[C@H](C)CN([C@@H](C)CO)C3=O)cc1	-6.5	-0.311
Cc1ccc(S(=O)(=O)Nc2ccc3c(c2)C(=O)N([C@H](C)CO)C[C@H](C)[C@H](CN(C)C(=O)CCCN(C)C)OCCCC[C@@H](C)O3)cc1	4.3	-0.355
COc1ccc(S(=O)(=O)N(C)C[C@@H]2OCCCC[C@@H](C)Oc3ccc(NC(=O)Nc4c(C)noc4C)cc3C(=O)N([C@H](C)CO)C[C@@H]2C)cc1	5.3	0.473
N#C/C(=C\N1CCC(n2cccc2)CC1)S(=O)(=O)c1ccccn1	-11.1	nt
COc1ccc([Si](C)(C)[C@@H]2[C@@H](CC(=O)N3Cc4ccccc4C[C@H]3CO)O[C@]3(C(=O)N(C)c4c(Br)cc(C)cc43)[C@H]2C)cc1	21.8	-0.0812
C[C@H]1CN([C@@H](C)CO)C(=O)c2cc(NS(=O)(=O)c3ccc(Cl)cc3)ccc2O[C@@H]1CN(C)C(=O)NC1CCCCC1	3.5	0.144
CC(=O)N1CCN(c2ccc(OC(=O)c3ccc(Oc4cc(Cl)cc(Cl)c4)o3)cc2)CC1	-2.6	nt
COc1ccc(S(=O)(=O)N(C)C[C@@H]2Oc3ccc(NS(=O)(=O)c4ccc(F)cc4)cc3C(=O)N([C@@H](C)CO)C[C@@H]2C)cc1	9.5	18.7*
COc1ccc(-c2cnc3c(c2)C(=O)N([C@H](C)CO)C[C@H](C)[C@H](CN(C)C(=O)Nc2ccc4c(c2)OCO4)O3)cc1	33.0	0.0373
CN(C)c1ccc(C(=C2C=CC(=[N+](C)C)C=C2)c2ccc(N(C)C)cc2)cc1	341.0*	-0.267
